Here are results for 60 molecules from ChEMBL document CHEMBL4513216, “Probing the Open Global Health Chemical Diversity Library for Multistage-Active Starting Points for Next-Generation Antimalarials” (ACS Infect Dis, 2020).

Hit rate of the full screen: of about 69,000 compounds, about 8,600 (12%) showed an effect of 50% or more. The entries come from a sample that favours strong results as a whole.

The experiment has as its system Plasmodium berghei. Briefly: Screen against P. berghei liver stage (PbLuc), transformed with Luciferase, at 10uM. Particulars: tested at 10 uM. It counts as functional, HepG2.
For `CC1CCCCN1c1nc2c(c(=O)[nH]1)CCN(Cc1ccc(O)cc1)C2` (stereo not given), the INHIBITION is 10%.

As to `C=Cn1ncc(CN2C[C@@H]3CCCN3C[C@H]2CCSC)c1C`, the INHIBITION is recorded as 30.1%.

In the case of `Clc1ccc(-c2nnc(CNCCn3cccn3)o2)c(Cl)c1`, the INHIBITION is -38.2%.

Take `CCn1ncc2c1C(COCC1CC1)N(Cc1c(C)noc1C)CC2` (stereo not given): the INHIBITION amounted to 47.5%. Consider `O=C(NCCCn1ccnc1)C1COCC(=O)N1Cc1ccccc1` (stereo not given), for which the INHIBITION is recorded as 38.3%. With `CNC(=O)c1cn[nH]c1C1(C)CCCN(CC2(O)CCCCC2)C1` (stereo not given), the INHIBITION is listed as 29.2%.

`O=C(NCCCn1cncn1)c1ccc(-c2ccccc2)[nH]c1=O`: the INHIBITION was -12.9%. Consider `CN1CCC(c2cccc(NCc3ccncc3)n2)CC1`, for which the INHIBITION came out at -2.09%. With `CN1C[C@@H](O)[C@]2(CCN(C(=O)c3ccccc3)C2)S1(=O)=O`, the INHIBITION is given as 8.61%. For the molecule `CCS(=O)(=O)CC(=O)NCC1(c2c(F)cccc2F)CCCC1`, the INHIBITION was 57.4%. `COc1cc(C2c3c(n[nH]c3C)N=C3COC(=O)C32)cc2c1OCO2` (stereo not given): the INHIBITION worked out at 58.1%. On to `CO[C@H]1CN(C(=O)OC(C)(C)C)CC1NCc1ccn(C)c1` (stereo not given in full), for which the INHIBITION is listed as 39.6%. For `CC(C)Oc1cccc(F)c1C(C(=O)O)N1CCCN(C)CC1` (stereo not given), the INHIBITION turned out to be 28.2%. `Cc1ccc(C(=O)Nc2c(C(=O)N(C)C)nn(C)c2C)cc1`: the INHIBITION is -10.6%.

As to `c1cnc(N2CC[C@@H](OCC3CC3)[C@@H]2Cc2cccnc2)nc1`, the INHIBITION is listed as 64.3%.

Take `CCNc1ncc(C(=O)N2Cc3nc(C)[nH]c(=O)c3C2)cn1`: the INHIBITION worked out at 6.94%.

Regarding `CC(C)CS(=O)(=O)N1C[C@@H]2C[C@H](C(=O)NCc3ccccc3)[C@H](C1)O2`, the INHIBITION is 9.48%.

For the molecule `CCN1Cc2nccn2CC(COCc2csc(C)n2)C1` (stereo not given), the INHIBITION is 8.66%.

For `Cn1ncc2c(N3CC[C@H](O)C3)nc(-c3ccncc3)nc21`, the INHIBITION came to 19.8%. Turning to `Cc1c(C(=O)N2CCCC(n3cncn3)C2)cnn1C` (stereo not given), the INHIBITION is given as 1.75%. On to `COc1ccc(CC(C)(O)CNC(=O)c2cccs2)cc1` (stereo not given), for which the INHIBITION was -18%. In the case of `Cc1csc(N2CCN(C(=O)C3(C#N)CCCC3)CC2)n1`, the INHIBITION came out at -9.75%. The value for `O=C(c1ccccc1)N1CCC[C@]2(C[C@@H](OCc3ccccn3)CO2)C1` was 49.7%; that for `Cc1cc(NC(=O)CN2CCCC2c2noc(C)n2)n(C)n1` (stereo not given) was -25.8%; that for `COc1ccc([C@@H]2CN(Cc3cccnc3N)C[C@H]2N(C)C)cc1` was 30.3%. For the molecule `CCOc1ccc(CSC(C)c2nc(C)no2)nc1` (stereo not given), the INHIBITION stood at 60.2%.

In the case of `CC(=O)NCc1nnc2n1CCN(c1ncnc3c(C)csc13)CC2`, the INHIBITION is listed as 24.7%.

As for `Cc1cnc(C)c(Oc2ccc(Cl)c(CN3CCCC3)c2Cl)n1`, the INHIBITION is on record as 90.3%. As for `COc1cc(CN2CCCC[C@]3(C)NC(=O)CC[C@H]23)ccc1F`, the figure is 23.9%.

For the molecule `CS(=O)(=O)N1CCC(Cc2cnc(Br)cn2)CC1`, the INHIBITION is 33.2%. The value for `COCCN(C)C[C@@H]1CN(c2nc(C)cc(C)n2)C[C@@H]1CO` was 32.2%; that for `Cc1ccc(CN2CCCC23Cc2ccccc2CNC3=O)cc1` (stereo not given) was 52.4%. The value for `COc1ccc2nc(C3CC3)cc(C(=O)NCc3ncnn3C)c2c1` was 10.7%. As for `Cc1sc(NC(=O)CCC(=O)O)c(C(N)=O)c1-c1ccc(Cl)cc1Cl`, the INHIBITION is reported as 41.6%. As for `Cc1cnn(CC2CCCN2C(=O)c2csc(C(C)C)n2)c1` (stereo not given), the figure is 35.3%. The value for `CSc1ccc(OCCN2CCC(n3cncn3)CC2)cc1` was 27.6%.

Take `CCCOc1cccc(OCc2ccon2)c1`: the INHIBITION came to 91.3%.

Take `CN(Cc1ccccc1)C1COC2(CCN(Cc3nccs3)CC2)C1` (stereo not given): the INHIBITION was 37%. As for `CC(C)n1c(=O)c2ccccc2n(CCN2CCCCC2)c1=O`, the INHIBITION is 3.19%.

In the case of `N#Cc1cccc(S(=O)(=O)NC(=O)C2CC(c3ccccc3)=NO2)c1` (stereo not given), the INHIBITION is 33.4%. For the molecule `CCCS(=O)(=O)N1CCN(c2cc(-n3cnc(C)c3C)ncn2)CC1`, the INHIBITION was 27.2%. As for `CN1CCC2(CC1)Cc1ccccc1CN(C(=O)CN)C2`, the figure is 29.2%; as for `CC(C)C(=O)N1CC[C@H]2N(C)CC[C@@]2(C(=O)N2CCCC2)CC1`, 3.81%. As for `O=C(NCCNc1ccc(C(F)(F)F)cn1)c1ccc(F)cc1Cl`, the figure is 3.73%; as for `CC(C)c1ocnc1C(=O)NC1(c2cccc(F)c2)CCOCC1`, 60.3%. Turning to `CCN(CC)Cc1cc(=O)n2c(n1)CN(C(=O)c1ccc[nH]1)CCC2`, the INHIBITION is listed as 58.4%. Regarding `CC[C@@H]1N(CC2CC2)CCC[C@]12CCC(=O)N2CCOC`, the INHIBITION was 4.2%. The value for `CCOC(=O)Cn1ccc(O)c(Cc2ccc(Cl)cc2Cl)c1=O` was 1.95%; that for `CC(=O)N1CC[C@@H]2O[C@@H](COCC(=O)N3CCCC3)CC[C@@H]21` was 52%.

Turning to `CC1=N[C@@]2(CC[C@@H]3CN(C(=O)Nc4ccc(F)cc4)C[C@@H]32)C(=O)N1C`, the INHIBITION is reported as 0.542%. As for `CC(C)c1nn(C)c(N(C)C)c1CNCc1ccc2c(c1)OCCO2`, the INHIBITION was 19.6%. In the case of `c1csc(CN2CCCn3cnc(COCC4CC4)c3C2)c1`, the INHIBITION is reported as -1.55%.

`CCCN1CC2(CCN(c3ccc(C(C)=O)cn3)CC2)CC1C(=O)O` (stereo not given): the INHIBITION is listed as -12.5%. As to `Cc1ccc(C(=O)NCCC(C)C)cc1NS(C)(=O)=O`, the INHIBITION was 18.6%. The value for `CN1CCC(N(C)CCC(=O)N2CCC(Cc3ccc(F)cc3)CC2)C1` (stereo not given) was 66.4%; that for `CCOCCNc1nc(-c2ccncc2)nc2c1CCNCC2` was -86.4%; that for `Cc1cc(CN2CCC(c3cc(Cc4ccccc4)n[nH]3)CC2)[nH]n1` was 30.9%.

For `CC(C)(C)c1cn(C2CCN(C(=O)c3cncnc3)CC2)nn1`, the INHIBITION is listed as 54.4%. On to `COc1ccc2[nH]cc(-c3ccnc(N4CCC(C)CC4)n3)c2c1`, for which the INHIBITION was 36.7%. `Cc1ccc(N2C[C@@H]3CN(Cc4csc(C)n4)CCO[C@@H]3C2)nn1`: the INHIBITION amounted to 42.6%.
